Compounds with a hit are over-represented: about 19% of the library has one in this group of screens.
MCF10A rereplic: A quantitative high throughput screen for small molecules that induce DNA re-replication in MCF 10a normal breast cells | MCF 10A DNA re-replication, Hoechst nuclear intensity, 48 h | Potency, µM (highest dose often 46.1 µM), for inactives: top-dose activity, positive = re-replication, actives largely listed as activators | 2.9% of 350,000 active | AID 624296, 2012; note: potency is the fitted concentration of half-maximal effect; % of control where 0% means no effect; nearly all actives have a fitted effect of over 50% in size
TDP1 cell noCPT: qHTS for Inhibitors of human tyrosyl-DNA phosphodiesterase 1 (TDP1): qHTS in cells in absence of CPT. DT40 Tdp1-/- hTDP1 cells, no CPT, ATP luminescence, 48 h. Potency, µM (series often up to 46.2 µM), inactives show top-dose activity change, negative = growth inhibition, hits mostly inhibitors. 15% of 420,000 active; note: potency is the fitted concentration of half-maximal effect; % is set by controls: 0 for no effect and ±100 for the full control effect; nearly all actives have a fitted effect of over 55% in size
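DT40 Tdp1-/-;hTDP1 cells, no CPT (DMSO vehicle only), 400 cells/well; compounds pin-transferred; ≥48 hr, 37 °C; CellTiter-Glo 30 min RT dark, luminescence read.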
IL1B secr inh: qHTS for Inhibitors of Inflammasome Signaling: IL-1-beta AlphaLISA Primary Screen | THP-1 LPS/ATP IL-1B secretion, AlphaLISA, 16 h; stronger effect = lower value | activity change, % at 57.5 µM | 4.7% of 360,000 active | AID 743279, 2014; in the data active = activity change below about -50%; inconclusive = mostly about -30% to -49%; note: % is set by controls: 0 for no effect and ±100 for the full control effect
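Secreted IL-1B measured by AlphaLISA bead assay after 16 h compound exposure of THP-1 cells; compounds (final up to 57.5 uM) added 1 h before LPS (250 ng/mL) and ATP (1.25 mM) stimulation; lower signal means less secretion.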
TDP1 cell CPT: qHTS for Inhibitors of human tyrosyl-DNA phosphodiesterase 1 (TDP1): qHTS in cells in presence of CPT | Potency, µM (highest dose often 46.2 µM), without a hit: at the highest dose activity change, negative = growth inhibition, actives largely listed as inhibitors | chicken DT40 Tdp1-/-;hTDP1 cells + 20 nM CPT, ATP luminescence, 48 h | 12% of 420,000 active | AID 686979, 2013; note: potency is the fitted concentration of half-maximal effect; % is set by controls: 0 for no effect and ±100 for the full control effect; nearly all actives have a fitted effect of over 55% in size
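Cell growth measured by CellTiter-Glo luminescence after a minimum 48 h, 37 C compound exposure with 20 nM CPT in Tdp1-knockout DT40 cells stably expressing hTDP1, seeded 400/well; qHTS titration format.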
SW480 rerep: A quantitative high throughput screen for small molecules that induce DNA re-replication in SW480 colon adenocarcinoma cells | SW480 DNA re-replication, Hoechst DNA content imaging, 48 h | Potency, µM (doses to about 46.1 µM), without a hit: at the top dose re-replication activation, most hits filed as activators | 1.8% of 340,000 active; note: potency is the fitted concentration of half-maximal effect; % of control where 0% means no effect; nearly all actives have a fitted effect of over 55% in size
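250 cells/well; 23 nL cpd via pin tool; 48 hr, 37 C, 5% CO2; Hoechst 40 min; imager read of total nuclear intensity, ex 405/em 500-530 nm.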
Chronic BCR inh: qHTS Assay to Find Inhibitors of Chronic Active B-Cell Receptor Signaling; ABC-DLBCL IkBa-CBG/CBR reporter, luminescence ratio, 4 h; Potency, µM (doses to about 46.1 µM), for the others: at the top dose activity change, negative = inhibition, actives largely listed as inhibitors; 0.05% of 340,000 active; active = well fitted inhibition curve with a large enough effect in the signal ratio, with a control signal flat, not every such curve was filed as active; inconclusive = small, poorly fitted or top-dose-only effect, or effect the other way, or a change in a side signal; the % refers to the signal ratio;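 note: potency is the fitted concentration of half-maximal effect; plate controls were basal doxycycline-induced cells for no effect and cells given 10 µM MG132 for full effect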
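Cell line TMD8 (human ABC DLBCL), stably expressing tet-inducible CBG68-IkBa fusion and CBR; IMDM/0.5% FBS; cpd up to 46 uM; dox induction, 4 h, 37C/5% CO2; dual luminescence; green/red ratio; MG132 control.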
Numbers without * were called inactive; [ ] = remark or other dose. Unless noted, calls come from the whole dose curve; as a rule, active = well fitted curve in the direction sought with a large enough effect; inconclusive = small, poorly fitted or top-dose-only effect, or another doubt; inactive = no such curve, though single readings can be large; an effect the other way counts as inactive or inconclusive.

`CN(C)NC(=S)Nc1cccc(C(F)(F)F)c1` gave MCF10A rereplic -8%, TDP1 cell noCPT -4%, TDP1 cell CPT 16%, SW480 rerep 16% and Chronic BCR inh -23%.
`CC1CCN(c2ccccc2NC(=O)c2ccc(N3CCOCC3)c([N+](=O)[O-])c2)CC1` gave MCF10A rereplic 16µM*, TDP1 cell noCPT -6%, IL1B secr inh 1, TDP1 cell CPT 1%, SW480 rerep -6% and Chronic BCR inh -3%.
Screening Cc1ccc(-n2nc3ccc(NC(=S)NC(=O)/C=C/c4ccco4)cc3n2)cc1 returned MCF10A rereplic -1%, TDP1 cell noCPT -5%, IL1B secr inh 26, TDP1 cell CPT -12%, SW480 rerep -7% and Chronic BCR inh -5%.
For CCOC(=O)CNC(=O)Cn1cnc2c(oc3ccccc32)c1=O the results were MCF10A rereplic 0%, TDP1 cell noCPT 13%, IL1B secr inh -2, TDP1 cell CPT -15%, SW480 rerep inconclusive and Chronic BCR inh -3%.
Screening N#C/C(=C\c1ccc(OCC(N)=O)cc1)S(=O)(=O)c1ccccc1 returned MCF10A rereplic 4%, TDP1 cell noCPT -2%, IL1B secr inh 0, TDP1 cell CPT 1%, SW480 rerep -3% and Chronic BCR inh -1%.
`Cc1c(C(=O)Nc2ccc(-c3nc4cc(Cl)ccc4o3)cc2)oc2ccccc12` gave TDP1 cell noCPT -11% and TDP1 cell CPT 15%.
Cc1ccc(NC(=O)CSc2nc(O)cc(=O)n2-c2ccc(C)cc2)cc1 was read as MCF10A rereplic 5%, TDP1 cell noCPT -12%, IL1B secr inh 21, TDP1 cell CPT -4%, SW480 rerep -4% and Chronic BCR inh 4%.
Screening Cc1ccc(-c2noc(-c3nnn(CC(=O)Nc4ccc(C)c(Cl)c4)c3N)n2)cc1 returned TDP1 cell noCPT -14% and TDP1 cell CPT -28%.
`CCCOc1ccccc1C1C(C(=O)OC)=CN(C(C)C)C=C1C(=O)OC` gave MCF10A rereplic inconclusive, TDP1 cell noCPT -23%, IL1B secr inh -1, TDP1 cell CPT 11%, SW480 rerep inconclusive and Chronic BCR inh 0%.
CCc1ccc(N2CC(C(=O)OCc3nc4ccsc4c(=O)[nH]3)CC2=O)cc1 (configuration not stated) was read as MCF10A rereplic 0%, TDP1 cell noCPT 22%, IL1B secr inh -2, TDP1 cell CPT -22%, SW480 rerep inconclusive and Chronic BCR inh 12%.
O=C1ON=C(c2ccccc2)/C1=C/c1ccccc1 was read as MCF10A rereplic -2%, TDP1 cell noCPT -33%, IL1B secr inh -75*, TDP1 cell CPT 0%, SW480 rerep -4% and Chronic BCR inh 3%.
`CCC(c1nnnn1-c1ccc2c(c1)OCCO2)N1CCN(C)CC1` (configuration not stated) gave TDP1 cell noCPT -23%, IL1B secr inh 11 and TDP1 cell CPT 7%.
`Cc1ccc(CN2CCOc3ccc(CN4CCC(Oc5cccnc5)CC4)cc3C2)o1` gave TDP1 cell noCPT inconclusive and TDP1 cell CPT 6%[9.04 µM].
For C[C@@H]1Cc2[nH][nH]c(=O)c2[C@H](c2ccc(Cl)cc2)O1 the results were TDP1 cell noCPT -17%, IL1B secr inh -7 and TDP1 cell CPT -4%.
Screening CC(=O)Nc1nc2ccccc2n1Cc1ccc(Cl)cc1 returned MCF10A rereplic 3%, TDP1 cell noCPT inconclusive, IL1B secr inh 46, TDP1 cell CPT 23µM*, SW480 rerep inconclusive and Chronic BCR inh inconclusive.
For COc1cc(OC)cc(-c2oc3cccnc3c2C#CCCO)c1 the results were MCF10A rereplic -2%, TDP1 cell noCPT inconclusive, IL1B secr inh -64*, TDP1 cell CPT inconclusive, SW480 rerep -3% and Chronic BCR inh inconclusive.
Screening CCOC(=O)c1c(C)c(-c2ccccc2)n(CC(=O)Nc2cc(C)ccc2OC)c1C returned TDP1 cell noCPT 18µM* and TDP1 cell CPT inconclusive.
`Cc1ccc2nc(N=C(N)N)nc(C)c2c1` gave MCF10A rereplic 1%, TDP1 cell noCPT 23µM*, IL1B secr inh 0, TDP1 cell CPT inconclusive, SW480 rerep inconclusive and Chronic BCR inh inconclusive.
CCOC(=O)[C@@H]1CCN(Cc2ccccc2)C[C@H]1c1ccccc1 was read as MCF10A rereplic 10%, TDP1 cell noCPT 23µM*, IL1B secr inh -9, TDP1 cell CPT inconclusive, SW480 rerep 3% and Chronic BCR inh -4%.
For CCOC(=O)Cc1[nH]nc2c1C(C1C=CCCC1)C(C#N)=C(N)O2 (configuration not stated) the results were MCF10A rereplic inconclusive, TDP1 cell noCPT 23µM*, IL1B secr inh -90*, TDP1 cell CPT inconclusive, SW480 rerep 16% and Chronic BCR inh inconclusive.
`CCOC(=O)C1(Cc2cccc(OC)c2)CCN(Cc2ccc(OC)c(O)c2)CC1` gave MCF10A rereplic 15%, TDP1 cell noCPT inconclusive, IL1B secr inh inconclusive, TDP1 cell CPT inconclusive, SW480 rerep 40% and Chronic BCR inh -4%.
Screening COCCN(C(=O)c1snc(C(N)=O)c1N)C(C(=O)NC1CCCCC1)c1ccc(F)cc1 (configuration not stated) returned MCF10A rereplic 16µM*, TDP1 cell noCPT 10%, IL1B secr inh 0, TDP1 cell CPT -25%, SW480 rerep inconclusive and Chronic BCR inh -8%.
`COc1cccc(C(NC(C)=O)c2nc(-c3cccc(O)c3)cs2)c1` (configuration not stated) gave TDP1 cell noCPT 18µM*, IL1B secr inh 14 and TDP1 cell CPT 23µM*.
CC(=O)Nc1c2c(nn1-c1ccccc1C)CS(=O)(=O)C2 was read as MCF10A rereplic 1%, TDP1 cell noCPT 6%, IL1B secr inh 35, TDP1 cell CPT 2%, SW480 rerep -7% and Chronic BCR inh -1%.
Screening CCOc1cc(C(=O)NCCc2csc(-c3ccc(C)cc3)n2)cc(OCC)c1OCC returned TDP1 cell noCPT 16µM* and TDP1 cell CPT inconclusive.

Screens from PubChem BioAssay.
